Screen size: about 330,000 compounds; about 1,300 (0.39%) were called active.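 Rule for the calls: active = inhibition of 50% or more; inactive = inhibition below 50%.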 The sample as a whole holds a higher share of actives than the screen did.
test: NALP3 inflammasome inhibitors in reconstituted yeast, primary screen, luminescence, uHTS (AID 2825); settings: Yeast reconstituted NLRP3/ASC/caspase-1, beta-gal luminescence, 24 h; at 10 µM; active compounds read high;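 note: plate controls were induced DMSO wells for no effect and uninduced yeast grown without galactose for full effect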

inhibition, inactive:
O=C(CCC(=O)c1cccs1)Nc1nc2ccccc2s1 3.03%
Cn1c(=NC(=O)c2cnccn2)sc2ccccc21 25.1%
O=C(c1ccco1)N1CCN(C(=O)c2cc(-c3ccccc3F)no2)CC1 -3.69%
O=C(Nc1nnc(C2CC2)s1)c1ccccn1 7.63%
Cc1nc2ccccc2nc1N/N=C/c1ccc(O)cc1O 2.73%
CCCCCCCCCCCC(=O)O 12.3%
COc1ccc(NC(=O)C2CCC(CNC(=O)[C@@H]3Cc4ccccc4CN3)CC2)cc1 (some centres undefined) -1.77%
O=C(CSc1nnc2c(n1)[nH]c1ccccc12)NC1CCCCC1 18.6%
COc1ccc(CCNS(=O)(=O)c2ccc(Cl)s2)cc1OC 11%
O=C(COc1ccc(Br)cc1F)NC1CCN(Cc2ccccc2)CC1 23%
O=C(CSc1ccc(-c2ccccn2)nn1)Nc1ccccc1 25.6%
CC(C)NC(=S)NN=C1CCCCCCCCCCC1 26.8%
O=C1CSC(=S)N1c1ccc(Cl)c(Cl)c1 41.8%
Cc1c(C(=O)Nc2ccccn2)oc2ccc(Br)cc12 28.4%
Cc1nc2sc(C(c3ccco3)N3CCC4(CC3)OCCO4)c(O)n2n1 (centres undefined) 13.3%
CCOC(OCC)c1ccc(/C=C\c2nccc(N)n2)cc1 14.7%
CN1CCN(c2ccc(S(=O)(=O)N3CCOCC3)cc2NC(=O)CCc2ccccc2)CC1 12.1%
CC(C)(C)NC(=O)CN(C(=O)c1ccc(Cl)nc1)c1cccc2ccccc12 13.4%
O=C(NC1CCC(O)CC1)c1ccccc1OCc1ccc(F)cc1 (centres undefined) 1.97%
Cc1sc2c(c1C)c(=O)n(-c1ccccc1)c1nncn21 2.84%
CC(C)Cc1cc(C(=O)Nc2cc(Br)ccc2O)no1 29.5%
Cc1ccc(-c2cn(S(=O)(=O)c3cccc([N+](=O)[O-])c3)nc2N)cc1 -10.8%
CC[C@@H](C)[C@H](NC(=O)CCc1c(C)c2cc3c4c(oc3c(C)c2oc1=O)CCCC4)C(=O)O 17.7%
CCOC(=O)c1c(C)[nH]c(C(=O)OCC(=O)c2ccc(OC)cc2OC)c1C 22.6%
Cc1ccnc(-n2sc3ccccc3c2=O)n1 6.74%
Cc1ccccc1N1CCN(S(=O)(=O)c2ccc3ccccc3c2)CC1 2.32%
N#Cc1ccc(OCc2nnc(-c3ccc([N+](=O)[O-])cc3)o2)cc1 20.8%
COc1ccc(-c2n[nH]c3c2CN(C(=O)c2ccc(F)cc2)CC3)cc1 19%
CC(Sc1ncnc2c1cnn2-c1ccccc1)C(=O)Nc1ccc(N2CCOCC2)cc1 (centres undefined) 8.39%
O=C(/C=C/c1ccco1)Nc1ccc(Oc2ccccc2)cc1 22.4%
O=C(Oc1cccc(O)c1)C1CCCCC1 9.17%
O=c1[nH]c(CCl)nc2cc(-c3ccc(Cl)cc3)sc12 2.25%
C#CCN1CC(C)/C(=N/O)CC1C (centres undefined) 8.21%
COc1cc(N2C(=O)c3ccccc3C2=O)c(Cl)cc1C(=O)OCC(=O)N1CCOCC1 -0.245%
COC(=O)c1cc(S(=O)(=O)NC2CCN(Cc3ccccc3)CC2)cn1C 11.4%
O=C(CSc1ccc([N+](=O)[O-])cn1)Nc1ccc(N2CCOCC2)cc1 -5.97%
CC(C)C(=O)Nc1ccc2oc(=O)ccc2c1 -3.79%
CN(C)/C=C1/Nc2ccccc2C1=O 12%
CCN(CC)c1ccc(/C=N/NC(=O)c2cnccn2)c(O)c1 27.9%
O=S(=O)(N1CCOCC1)N1CCN(c2ccccc2F)CC1 7.74%
CCc1cccc(OC2OC(CO)C(O)C(O)C2NC(C)=O)c1 (centres undefined) -4.24%
Cc1cccc(NC(=O)c2ccc([N+](=O)[O-])o2)c1 -4.88%
Cc1cc(O)c(C(=O)/C=C/c2c(F)c(F)c(F)c(F)c2F)c(=O)o1 12.5%
Cc1c(Cl)c([N+](=O)[O-])nn1CCCC(=O)NC(C)c1ccccc1 (centres undefined) 7.95%
CC(NC(=O)COC(=O)CCC(=O)c1ccc(Cl)cc1)c1ccccc1 (centres undefined) 6.94%
CCCn1c(SCC(=O)Nc2ccc(C)c(S(=O)(=O)N3CCOCC3)c2)n[nH]c1=O 4.23%
COC(=O)CCNC(=O)c1ccc2[nH]c(C)c(C)c2c1 -4.49%
Cc1ccc(C(c2sc3nc(C)nn3c2O)N2CCN(c3ccccc3)CC2)cc1 (centres undefined) -2.77%
COc1ccc(C(=O)c2c(C)c(CCC#N)n3ccccc23)c(OC)c1 3.12%
CSc1ncnc2sc(C)c(C)c12 11.2%
CCOC(=O)C1CCN(Cc2c(C(=O)N3CCOCC3)nc3c(C)cccn23)CC1 9.59%
COc1cc(OC)cc(C(=O)Nc2ccc(-c3nc4ccccc4o3)c(O)c2)c1 10.3%
Cc1ccc2nsnc2c1S(=O)(=O)N1CCCC1C(=O)O (centres undefined) 14.6%
COc1cc(C(=O)N2CCN(C)CC2)cc(OC)c1OC 9.48%
CC(C)n1c(CN2CCN(Cc3ccccc3)CC2)nc2ccccc21 18.2%
O=C(O)C1CCCN1C1=NS(=O)(=O)c2ccccc21 (centres undefined) -1.91%
CCOP(=O)(OCC)C(Nc1cccc(C)c1)c1ccc(F)cc1 (centres undefined) 3.8%
COc1cc(NC(=O)c2cc([N+](=O)[O-])ccc2Br)ccc1NC(=O)c1ccco1 20.7%
Cc1cc(=O)oc2cc(NC(=O)C(C)Oc3ccccc3)ccc12 (centres undefined) 10.8%
Cn1nccc1/C=N\NC(=O)c1ccc(Cl)cc1 19.2%
Cc1ccc2[nH]c3c(=O)n(CC(=O)NCCc4ccc(Cl)cc4)ncc3c2c1 1.78%
Cc1cc(C(=O)Nc2nnc(C3CC3)s2)c(C)s1 47.8%
COc1cc(N2C(=O)CC3(CCCC3)CC2=O)cc(OC)c1OC 3.58%
CCn1c(=O)c(C(=O)NCc2ccc3c(c2)OCO3)c(O)c2ccccc21 17.1%
O=C(Nc1cccc(-c2nc3ncccc3o2)c1)c1ccco1 18.2%
Cc1cccc(N=C2SC(C)CN2C(=O)CN2C(=O)NC3(CCCC3)C2=O)c1 (centres undefined) -3.71%
CC(=O)C12CC(C)=C(C)CC1CC1C3CCC4=CC(=O)CCC4(C)C3CCC12C (centres undefined) -1.41%
COc1ccc(-c2oc(/N=C/N3CCCC3)c(C#N)c2-c2ccc(OC)cc2)cc1 15.6%
O=C(CCNC(=O)c1ccccc1)NN=Cc1ccc(Br)o1 20.8%
Cc1nn(CCOc2ccccc2)c(=O)n1-c1ccccc1F -0.993%
CC(C)c1ccc(N2CC(C(=O)Nc3nccs3)CC2=O)cc1 (centres undefined) 9.7%
COC(=O)c1ccc(S(=O)(=O)NCc2ccccc2)n1C 14.2%
COc1ccc(Oc2coc3cc(OC(=O)c4cncc(Br)c4)ccc3c2=O)cc1 2.36%
CC(Sc1ccccc1F)C(=O)Nc1cccc(S(=O)(=O)N2CCOCC2)c1 (centres undefined) 6.56%
COc1cc(NC(=O)CN2C(=O)NC(C)(c3ccc(OC(F)F)cc3)C2=O)cc(OC)c1OC (centres undefined) 11.2%
Cc1ccc(NS(=O)(=O)c2cccs2)cc1S(=O)(=O)N1CCCCCC1 8.88%
CCCCC(=O)Nc1ccccc1N1CCN(c2ccc(F)cc2)CC1 17.7%

inhibition, active:
O=[N+]([O-])c1cccc(/C=N/Nc2ncc(Br)cn2)c1 68.1%
Cc1c(C(=O)N2CCCc3ccccc32)oc2ccccc12 51.5%
Cc1ccc(-c2nn(C(C)(C)C)c3ncnc(N)c23)cc1 90.7%
O=C(Nc1ccccc1)c1cc2ccccc2[nH]1 58.5%
Cc1cccc(NC(=S)NC(=O)c2ccc(Br)o2)c1 57.6%
Cc1ccc(O)c(NC(=O)c2cc(-c3ccco3)on2)c1 56.4%
O=C(Oc1c(-c2ccco2)oc2ccccc2c1=O)c1cccnc1 54.3%
CCSc1nc2sc3c(c2c(=O)n1-c1ccc(C)cc1)CCN(C)C3 58.9%
Oc1ccc(Br)cc1/C=N/Nc1ccccn1 51.7%
Cc1csc(NC(=S)Nc2cccc(Cl)c2)n1 53.8%
Nc1c(-c2cccc(Cl)c2)cnn1-c1cccc([N+](=O)[O-])c1 50.4%
Cc1cc(C)c(/C=C2\C(=O)Nc3ccccc32)[nH]1 55.4%
O=C(CSc1ncnc2c1oc1ccccc12)NC1CCCC1 52%
O=C(CC(O)(C(F)(F)F)C(F)(F)F)Nc1ccc(Cl)c(Cl)c1 78.6%
O=C(CSc1ccc(-c2ccc(-n3cccn3)cc2)nn1)Nc1ccc([N+](=O)[O-])cc1 51.4%
CC(C)n1c(COc2ccccc2)nc2ccccc21 57.2%
O=C(Nc1ccccc1Cl)/C(Cl)=C(\Cl)S(=O)c1ccccc1 (centres undefined) 67.4%

— PubChem BioAssay AID2825 (Sanford-Burnham Center for Chemical Genomics, 2010)
